Assay results as given in PubChem BioAssay AID1211 (NMMLSC, 2008).
Activity calls are given as the source filed them. How the calls were made is not given here.

Target: Estrogen receptor (Homo sapiens) (UniProt P03372)
Assay: displacement of fluorescent estrogen from ERalpha – cell-based, Cos7 ERalpha-GFP, flow cytometry, primary screen (AID 1211);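 further: 0% = DMSO vehicle wells and 100% = no E2-Alexa633 signal left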
Settings: fluorescent ligand competition, stronger effect = higher value

Estrogen receptor (Homo sapiens), sequence (P03372 whole entry, looked up): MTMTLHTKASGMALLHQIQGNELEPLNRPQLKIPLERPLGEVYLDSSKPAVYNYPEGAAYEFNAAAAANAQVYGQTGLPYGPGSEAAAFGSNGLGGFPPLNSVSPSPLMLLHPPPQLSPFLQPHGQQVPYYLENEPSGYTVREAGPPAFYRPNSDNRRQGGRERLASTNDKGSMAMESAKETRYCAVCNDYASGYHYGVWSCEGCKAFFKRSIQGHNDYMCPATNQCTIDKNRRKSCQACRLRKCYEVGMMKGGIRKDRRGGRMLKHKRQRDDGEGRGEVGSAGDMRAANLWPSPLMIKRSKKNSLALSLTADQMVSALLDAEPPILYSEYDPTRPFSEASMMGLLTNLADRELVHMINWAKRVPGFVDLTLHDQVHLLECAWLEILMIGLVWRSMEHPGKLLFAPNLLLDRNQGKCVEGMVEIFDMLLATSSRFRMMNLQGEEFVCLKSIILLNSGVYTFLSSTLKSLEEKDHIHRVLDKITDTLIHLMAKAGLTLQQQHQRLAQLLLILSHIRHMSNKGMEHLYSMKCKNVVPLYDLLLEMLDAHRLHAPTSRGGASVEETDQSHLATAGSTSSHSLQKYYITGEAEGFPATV

Structure (SMILES): CCN(c1ccccc1)S(=O)(=O)c1cc(C(=O)O)ccc1C
- inhibition of ligand binding (at 10 µM): 7% (inactive)
- inhibition of ligand binding (binding inhibition, at 0.1 µM): 20%

Structure (SMILES): O=C(O)c1cc(-c2ccco2)nc2ccccc12
- inhibition of ligand binding (at 10 µM): 57% (inactive)
- inhibition of ligand binding (binding inhibition, at 0.1 µM): 21%

Structure (SMILES): CC(=O)c1cccc(NC(=O)Cc2cccs2)c1
- inhibition of ligand binding (at 10 µM): 3% (inactive)
- inhibition of ligand binding (binding inhibition, at 0.1 µM): 40%

Structure (SMILES): COc1cc(NC(=O)COc2ccc(-n3cnnn3)cc2)c(OC)cc1Cl
- inhibition of ligand binding (at 10 µM): 58% (inactive)
- inhibition of ligand binding (binding inhibition, at 0.1 µM): 41%

Structure (SMILES): O=c1cc(-c2ccco2)oc2c1ccc1ccccc12
- inhibition of ligand binding (at 10 µM): 48% (inactive)
- inhibition of ligand binding (binding inhibition, at 0.1 µM): 4%

Structure (SMILES): COc1cc(-c2nc3ccc4ccccc4c3c3c2CCC3)cc(OC)c1O
- inhibition of ligand binding (at 10 µM): 0% (inactive)
- inhibition of ligand binding (binding inhibition, at 0.1 µM): 30%

Structure (SMILES): CCc1ccc2[nH]c(=O)c(CN(Cc3ccc4c(c3)OCO4)C(=O)c3ccco3)cc2c1
- inhibition of ligand binding (at 10 µM): 0% (inactive)
- inhibition of ligand binding (binding inhibition, at 0.1 µM): 62%

Structure (SMILES): CCCOc1ccc(-c2nn(-c3ccccc3)cc2/C=C2\SC(N)=NC2=O)cc1
- inhibition of ligand binding (at 10 µM): 50% (inactive)
- inhibition of ligand binding (binding inhibition, at 0.1 µM): 13%

Structure (SMILES): O=c1c(OC2OC(CO)C(O)C(O)C2O)c(-c2ccc(O)c(O)c2)oc2cc(O)cc(O)c12 (centres undefined)
- inhibition of ligand binding (at 10 µM): 39% (inactive)
- inhibition of ligand binding (binding inhibition, at 0.1 µM): 33%

Structure (SMILES): CC(=O)c1ccc(NC(=S)N2CCCC(CO)C2)cc1 (centres undefined)
- inhibition of ligand binding (at 10 µM): 13% (inactive)
- inhibition of ligand binding (binding inhibition, at 0.1 µM): 1%

Structure (SMILES): O=C(Cn1nnc(-c2ccc3c(c2)OCO3)n1)NCc1ccco1
- inhibition of ligand binding (at 10 µM): 38% (inactive)
- inhibition of ligand binding (binding inhibition, at 0.1 µM): 62%

Structure (SMILES): O=C(Oc1ccc2c(c1)OCO2)c1cc2c(s1)CCC2
- inhibition of ligand binding (at 10 µM): 32% (inactive)
- inhibition of ligand binding (binding inhibition, at 0.1 µM): 27%

Structure (SMILES): CCc1oc2c(C)c(O)ccc2c(=O)c1-c1ccc2ccccc2n1
- inhibition of ligand binding (at 10 µM): 14% (inactive)
- inhibition of ligand binding (binding inhibition, at 0.1 µM): 54%

Structure (SMILES): Nc1ccc2nc(-c3cccnc3)[nH]c2c1
- inhibition of ligand binding (at 10 µM): 44% (inactive)
- inhibition of ligand binding (binding inhibition, at 0.1 µM): 26%

Structure (SMILES): Cn1c(SCc2cc(=O)n3cc(Br)ccc3n2)nnc1C1COc2ccccc2O1 (centres undefined)
- inhibition of ligand binding (at 10 µM): 19% (inactive)
- inhibition of ligand binding (binding inhibition, at 0.1 µM): 27%

Structure (SMILES): Cc1oc2c(C)c(O)ccc2c(=O)c1N1C(=O)c2ccccc2C1=O
- inhibition of ligand binding (at 10 µM): 9% (inactive)
- inhibition of ligand binding (binding inhibition, at 0.1 µM): 52%

Structure (SMILES): CN1CCC(=NNC(=O)c2cn(-c3ccccc3)nc2-c2ccccc2)CC1
- inhibition of ligand binding (at 10 µM): 3% (inactive)
- inhibition of ligand binding (binding inhibition, at 0.1 µM): 11%
